According to PubChem BioAssay (NCI):
About 83,000 compounds went through this panel and 20% of them were active in at least one assay; those are over-represented in the sample as a whole.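 Single-dose data. Exposure time 48 hours. Values below 10 considered active.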 Calls of active or inactive are those of the source.

Tests used:
Experiment in all cases: NCI-60 one-dose screen, 48 h (100 = growth as untreated, 0 = no growth, -100 = all killed)
Settings in all cases: 10 µM unless noted
NCI-H23 lung = tested on: NCI-H23 lung
NCI-H226 lung = tested on: NCI-H226 lung
NCI-H322M lung = tested on: NCI-H322M lung
HOP-62 NSCLC = tested on: HOP-62 NSCLC
NCI-H460 lung = tested on: NCI-H460 lung
HOP-92 NSCLC = tested on: HOP-92 NSCLC
NCI-H522 lung = tested on: NCI-H522 lung
A549/ATCC NSCLC = tested on: A549/ATCC NSCLC
786-0 renal = tested on: 786-0 renal
COLO 205 colon = tested on: COLO 205 colon
DU-145 prostate = tested on: DU-145 prostate
K-562 leukemia = tested on: K-562 leukemia
MALME-3M melanoma = tested on: MALME-3M melanoma
MDA-MB-231 breast = tested on: MDA-MB-231 breast
RXF 393 renal = tested on: RXF 393 renal
SF-268 CNS = tested on: SF-268 CNS
SF-295 CNS = tested on: SF-295 CNS
SF-539 CNS = tested on: SF-539 CNS
UACC-257 melanoma = tested on: UACC-257 melanoma
M14 melanoma = tested on: M14 melanoma

Measured: growth

Cc1nccc2c3ccc(OCc4cn(-c5ccc(Cl)cc5)nn4)cc3n(CC(C)C)c12
active: HOP-92 NSCLC 8.37% | NCI-H522 lung 1.04% | 786-0 renal 2.68% | COLO 205 colon -22.6% | K-562 leukemia 8.22% | MALME-3M melanoma 0.392% | RXF 393 renal 0.754% | UACC-257 melanoma 4.16%
inactive: NCI-H23 lung 14.1% | NCI-H226 lung 42% | NCI-H322M lung 66.1% | HOP-62 NSCLC 35.6% | NCI-H460 lung 17% | A549/ATCC NSCLC 30.7% | DU-145 prostate 54.1% | MDA-MB-231 breast 27.8% | SF-268 CNS 57.3% | SF-295 CNS 15.4% | SF-539 CNS 22.2% | M14 melanoma 23.2%

CSc1nc(-c2ccc(F)cc2)c(C#N)c(N2CCOCC2)n1
inactive: NCI-H23 lung 101% | NCI-H226 lung 80% | NCI-H322M lung 92.6% | HOP-62 NSCLC 97.3% | NCI-H460 lung 102% | HOP-92 NSCLC 73.9% | NCI-H522 lung 90.1% | A549/ATCC NSCLC 88.6% | 786-0 renal 93.7% | COLO 205 colon 106% | DU-145 prostate 101% | K-562 leukemia 92.9% | MALME-3M melanoma 116% | MDA-MB-231 breast 92.5% | RXF 393 renal 91.3% | SF-268 CNS 93.5% | SF-295 CNS 92.2% | SF-539 CNS 94.9% | UACC-257 melanoma 91.9% | M14 melanoma 107%

C=C(C)[C@@H]1CC[C@]2(C(N)=O)CC[C@]3(C)[C@H](CC[C@@H]4[C@@]5(C)CCCNC(C)(C)[C@@H]5CC[C@]43C)[C@@H]12
inactive: NCI-H23 lung 76.4% | NCI-H226 lung 86.3% | NCI-H322M lung 101% | HOP-62 NSCLC 91.4% | NCI-H460 lung 64% | HOP-92 NSCLC 65.4% | NCI-H522 lung 84.4% | A549/ATCC NSCLC 65% | 786-0 renal 87.2% | COLO 205 colon 69.3% | DU-145 prostate 92.4% | MALME-3M melanoma 75% | MDA-MB-231 breast 62.4% | RXF 393 renal 72.4% | SF-268 CNS 85.8% | SF-295 CNS 80.9% | SF-539 CNS 65.4% | UACC-257 melanoma 57.6% | M14 melanoma 86.8%
active: K-562 leukemia 7.26%

O=C(O)c1cn(C2CC2)c2cc(N3CCN(C(=O)CSc4nnc(-c5ccc(Cl)cc5)n4-c4ccccc4)CC3)c(F)cc2c1=O
inactive: NCI-H23 lung 96.2% | NCI-H226 lung 98.8% | NCI-H322M lung 110% | HOP-62 NSCLC 80.7% | NCI-H460 lung 104% | HOP-92 NSCLC 79.6% | NCI-H522 lung 72.7% | A549/ATCC NSCLC 94.3% | 786-0 renal 104% | COLO 205 colon 109% | DU-145 prostate 108% | K-562 leukemia 96.1% | MALME-3M melanoma 114% | MDA-MB-231 breast 106% | RXF 393 renal 113% | SF-268 CNS 103% | SF-295 CNS 107% | SF-539 CNS 105% | UACC-257 melanoma 96.4% | M14 melanoma 109%

CSc1nc(-c2cccs2)c2c(N)[nH]nc2n1
inactive: NCI-H23 lung 93.1% | NCI-H226 lung 104% | NCI-H322M lung 92.8% | HOP-62 NSCLC 87.9% | NCI-H460 lung 113% | HOP-92 NSCLC 110% | NCI-H522 lung 83.3% | A549/ATCC NSCLC 98.5% | 786-0 renal 91.4% | COLO 205 colon 112% | DU-145 prostate 107% | K-562 leukemia 88.4% | MALME-3M melanoma 121% | MDA-MB-231 breast 97.9% | RXF 393 renal 114% | SF-268 CNS 105% | SF-295 CNS 102% | SF-539 CNS 93% | UACC-257 melanoma 114% | M14 melanoma 126%

CCCCCCCc1n(Cc2ccc3ccccc3c2)c2ccccc2[n+]1Cc1ccc2ccccc2c1
active: NCI-H23 lung -76.9% | NCI-H226 lung -70.8% | NCI-H322M lung -86% | HOP-62 NSCLC -70.6% | NCI-H460 lung -73% | HOP-92 NSCLC -84.4% | NCI-H522 lung -81.1% | A549/ATCC NSCLC -77.5% | 786-0 renal -65.1% | COLO 205 colon -75.8% | DU-145 prostate -94.7% | K-562 leukemia -67.3% | MALME-3M melanoma -67.2% | MDA-MB-231 breast -81.2% | RXF 393 renal -72.1% | SF-268 CNS -74.9% | SF-295 CNS -92% | SF-539 CNS -88.9% | UACC-257 melanoma -76.5% | M14 melanoma -72%

CC(C)Cc1cc(CNC(=O)C2[C@H]3CN(C(=O)c4ccccc4)C[C@@H]23)nn1-c1ccccc1 (stereo not given in full)
inactive: NCI-H23 lung 96.3% | NCI-H226 lung 94.1% | NCI-H322M lung 95.3% | HOP-62 NSCLC 83.4% | NCI-H460 lung 102% | HOP-92 NSCLC 115% | NCI-H522 lung 49.4% | A549/ATCC NSCLC 72.2% | 786-0 renal 99.4% | COLO 205 colon 93.1% | DU-145 prostate 100% | K-562 leukemia 80.9% | MALME-3M melanoma 86.6% | MDA-MB-231 breast 103% | RXF 393 renal 99.8% | SF-268 CNS 94.4% | SF-295 CNS 101% | SF-539 CNS 96.8% | UACC-257 melanoma 73.4% | M14 melanoma 95.5%

O=C1NN(c2ccccc2)C(c2ccc(Cl)cc2)N2CCC[C@H]12 (stereo not given in full)
inactive: NCI-H23 lung 90.7% | NCI-H226 lung 95.6% | NCI-H322M lung 94.1% | HOP-62 NSCLC 98.8% | NCI-H460 lung 103% | HOP-92 NSCLC 100% | NCI-H522 lung 106% | A549/ATCC NSCLC 103% | 786-0 renal 105% | COLO 205 colon 108% | DU-145 prostate 100% | K-562 leukemia 97% | MALME-3M melanoma 92.2% | MDA-MB-231 breast 113% | RXF 393 renal 108% | SF-268 CNS 97.4% | SF-295 CNS 101% | SF-539 CNS 111% | UACC-257 melanoma 94.7% | M14 melanoma 97.9%
